Screening data from PubChem.
Mdm2 MdmX PPI: disrupts the human Mdm2-MdmX interaction; O15151+Q00987; SaOS-2 split-luciferase Mdm2/MdmX complementation, luminescence; inhibition, % at 8 µM; actives 3% (n = 330,000); AID 485346;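 active = inhibition of at least 50% at 8 µM in the primary screen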
Target sequence (O15151 whole entry, looked up): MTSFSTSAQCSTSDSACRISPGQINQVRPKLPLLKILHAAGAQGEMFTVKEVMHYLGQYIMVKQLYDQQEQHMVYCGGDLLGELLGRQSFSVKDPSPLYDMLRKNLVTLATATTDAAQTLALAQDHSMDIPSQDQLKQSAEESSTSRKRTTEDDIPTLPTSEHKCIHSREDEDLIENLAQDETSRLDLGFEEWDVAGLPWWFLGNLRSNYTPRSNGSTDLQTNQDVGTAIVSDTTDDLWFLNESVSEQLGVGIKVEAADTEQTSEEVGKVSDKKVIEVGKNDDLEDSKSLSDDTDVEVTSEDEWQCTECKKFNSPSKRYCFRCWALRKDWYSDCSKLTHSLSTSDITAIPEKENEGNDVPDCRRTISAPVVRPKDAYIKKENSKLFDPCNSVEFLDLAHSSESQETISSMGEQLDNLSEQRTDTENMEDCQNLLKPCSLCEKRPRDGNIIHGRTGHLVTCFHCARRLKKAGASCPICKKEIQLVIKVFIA
Target sequence (Q00987 whole entry, looked up): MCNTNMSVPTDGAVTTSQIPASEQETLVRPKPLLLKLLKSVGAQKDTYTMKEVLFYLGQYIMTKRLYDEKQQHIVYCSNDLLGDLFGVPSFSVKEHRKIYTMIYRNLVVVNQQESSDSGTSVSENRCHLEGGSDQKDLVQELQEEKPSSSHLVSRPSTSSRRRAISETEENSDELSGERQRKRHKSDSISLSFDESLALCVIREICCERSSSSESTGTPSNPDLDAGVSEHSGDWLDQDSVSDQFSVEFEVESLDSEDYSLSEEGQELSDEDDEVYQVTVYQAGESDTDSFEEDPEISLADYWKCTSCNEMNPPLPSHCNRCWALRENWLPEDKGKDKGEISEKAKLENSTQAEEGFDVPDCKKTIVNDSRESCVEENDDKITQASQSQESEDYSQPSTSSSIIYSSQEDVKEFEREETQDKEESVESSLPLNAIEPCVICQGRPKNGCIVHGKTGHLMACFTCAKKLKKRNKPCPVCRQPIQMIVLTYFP
CSC inhib: cancer stem cell inhibition | cancer stem cell-like cells viability, luminescence | inhibition, % at 7.5 µM | actives 1.1% (n = 300,000) | AID 2717; in the data active = inhibition above about 75%; tested in HMLE shEcad cells
697 NFkB inh: lowers PMA/ionomycin-induced NF-kB signal in 697 B cells | 697 B-cell NF-kB luciferase reporter, 16 h | inhibition, % at 4 µM | actives 0.33% (n = 330,000) | AID 435022; in the data active = inhibition above about 35%
Gli-Sufu block: blocks Gli-Sufu signaling in a luciferase reporter. AID 588413. actives 0.74% (n = 340,000). inhibition, % at 5 µM. Sufu-KO-LIGHT fibroblasts, Gli luciferase reporter luminescence;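 active = inhibition above about 55%, limit read from the data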;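 also: 0% = DMSO-treated cells and 100% = wells with medium but no cells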
Beta apoptosis: beta cell apoptosis inhibition. AID 435005. actives 0.8% (n = 300,000). protection from apoptosis, % (concentration not given with the values). INS-1E cytokine-induced death, ATP luminescence, 48 h; percent of positive-control rescue, neutral wells zero;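 active = Every replicate reaches about 75%, or at least half do and their mean reaches it too, limit read from the data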;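 also: 0% = cytokine-treated negative control wells and 100% = positive control rescue; higher means more ATP so stronger rescue from cytokine killing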
Jurkat NFkB inh: inhibitors of the PMA/ionomycin-induced NF-kB reporter in Jurkat cells. PMA/ionomycin-induced NF-kB luciferase reporter, luminescence. inhibition, % at 4 µM. actives 0.53% (n = 330,000); in the data active = inhibition above about 50%
Mdm2-MdmX conf: human Mdm2/MdmX binding inhibition, confirmed; shares compounds with Mdm2 MdmX PPI; luminescent assay; inhibition, % at 8 µM; actives 55% (n = 10,000); AID 489028; in the data active = inhibition above about 40%
Full FLuc ctr: counter-screen for Mdm2/MdmX inhibitors: full-length luciferase; shares compounds with Mdm2 MdmX PPI; SaOS-2 full-length luciferase counterscreen, luminescence; inhibition, % at 8 µM; actives 77% (n = 6,200); AID 504607;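 active = mean inhibition at 8 µM reaching about 37%, which flags the compound as non-specific, limit read from the data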;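 also: p53-null SaOS-2 cells with luciferase driven by a doxycycline-inducible promoter; compound on cells about two nights before reading with doxycycline added after day one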
Active calls of the source: *; / = not tested or not shown. Hits are enriched below; roughly 4.5% of the tested compounds scored in any of these assays.

SMILES	Mdm2 MdmX PPI	CSC inhib	697 NFkB inh	Gli-Sufu block	Beta apoptosis	Jurkat NFkB inh	Mdm2-MdmX conf	Full FLuc ctr
Cc1ccc(S(=O)(=O)NCCCNS(=O)(=O)c2ccccc2)cc1	25	/	14	5	/	9	/	/
CC(OC(=O)C1=COCCO1)C(=O)NC(C)c1ccc(Cl)cc1Cl (stereo not drawn)	-9	/	-11	-14	-1	9	/	/
CC[C@@H]1CC=C[C@H]2[C@H]1C(=O)N(Cc1ccccc1)[C@H]2c1ccoc1	69*	86*	-144	0	6	17	9	/
COc1cc(C(=O)NC2CCN(CC(=O)Nc3cccc(C)c3C)CC2)cc(OC)c1OC	10	-6	17	-14	5	4	/	/
CCOc1ccc(OCC(=O)N(CCC2=CCCCC2)c2c(N)n(Cc3ccccc3)c(=O)[nH]c2=O)cc1	68*	76*	21	/	/	-2	56*	92*
O=C(N/N=C/c1cc(Br)ccc1O)c1ccccc1Cl	66*	20	-34	21	69	20	69*	35
Cn1nnnc1Sc1ncnc2scc(-c3ccccc3Cl)c12	68*	41	-1	44	-19	-14	59*	21
COc1ccccc1/C=C/C1(C(=O)NC2CCCC2)CC(=O)N1c1ccccc1 (stereo not drawn)	65*	51	11	-9	17	32	64*	79*
COc1cc2nc(SCC(=O)NCc3ccco3)n(Cc3ccc(Cl)cc3)c(=O)c2cc1OC	78*	/	8	14	-9	1	32	/
CS(=O)(=O)c1ccc(C(=O)NC2CCCCC2)cc1	55*	-2	-8	8	-7	-2	18	/
CC(=O)c1coc2c1cc(O)c1ccccc12	11	28	-10	12	0	-10	/	/
COc1cccc(-c2nc(NCc3ccccc3)c3ccccc3n2)c1O	56*	11	12	2	6	-23	16	/
COC(=O)[C@@]12CCCCN1[C@H](c1ccc(-c3ccc(C(C)=O)cc3)cc1)[C@@H]1C(=O)N(C)C(=O)[C@@H]12	24	21	-36	3	-4	0	/	/
COc1ccc(NS(=O)(=O)c2ccc(N3CCOCC3)c(NC(=O)c3ccccc3Cl)c2)cc1	-9	2	13	5	6	6	/	/
CCCCc1ccc(NC(=O)CSc2nc(=O)n(CCN(CC)CC)c3c2CCCC3)cc1	87*	4	-13	19	25	14	54*	62*
CCN1C(=NCCCCO)N[C@@H](c2cccc(C(F)(F)F)c2)C(C(=O)OC)=C1C	16	1	-13	-4	-9	-2	/	/
Cc1ccc(S(=O)(=O)N(C)C)cc1NC(=O)COC(=O)c1ccc2ccccc2n1	11	/	20	0	/	17	/	/
Cc1cc(C)c2sc(NNC(=O)c3ccc(S(=O)(=O)N4CCc5ccccc5C4)cc3)nc2c1	83*	103*	-47	26	101*	29	85*	42*
O=C(c1ccccc1)c1ccc2ccccc2c1	/	/	/	-36	/	/	/	/
O=C(Cn1ncc(Cl)c(Cl)c1=O)c1ccc2c(c1)OCCO2	100*	112*	-34	-25	113*	-1	82*	52*
Cc1ccccc1CSCC(=O)Nc1ccccc1-c1ccccc1	1	39	-7	24	-9	6	/	/
COc1ccc(/C=C/C(=O)C(C(N)=O)=C2SCCS2)cc1	-11	4	-16	-7	-4	-21	/	/
O=C(CCc1ccccc1)N/N=C/c1cc(Br)ccc1O	71*	-16	-7	4	9	9	69*	27
COc1ccc(C(=O)C2CCCN(C(=O)c3cccc(N(C)C)c3)C2)cc1OC (stereo not drawn)	-2	4	-24	-21	0	7	/	/
COc1ccc(F)cc1C(=O)C1CCCN(C(=O)c2ccccc2N(C)C)C1 (stereo not drawn)	-5	-1	-4	-3	-1	12	/	/
SMILES	Mdm2 MdmX PPI	CSC inhib	697 NFkB inh	Gli-Sufu block	Beta apoptosis	Jurkat NFkB inh	Mdm2-MdmX conf	Full FLuc ctr
COc1cc(C(=O)Oc2ccccc2/C=N/NC(=O)c2ccc(Cl)cc2Cl)cc(OC)c1OC	56*	22	-68	8	92*	-2	23	/
COc1ccc(OC)c(S(=O)(=O)Nc2cccc3ccc(O)cc23)c1	-14	14	-31	0	-7	-12	/	/
O=C(c1cnn2c1NC(c1ccco1)CC2C(F)(F)F)N1CCN(c2cccc(Cl)c2)CC1 (stereo not drawn)	59*	57	-21	2	13	38	51*	56*
Cc1cccc(NS(=O)(=O)c2cccc(C(=O)NCC3(N4CCOCC4)CCCCC3)c2)c1	/	/	/	6	/	/	/	/
O=C(c1cc(Br)ccc1O)N1CCN(S(=O)(=O)Cc2ccccc2)CC1	23	-3	14	9	2	-3	/	/
COc1ccc(N(CC(=O)NCc2ccc3c(c2)OCO3)C(=O)c2csnn2)cc1	4	/	-7	-20	3	-3	/	/
COCCn1c(C)cc(C(=O)CSc2nc3ccccc3s2)c1C	66*	-10	-187	0	7	-99	70*	146*
CCCNC(=O)Cn1nc(C)n2c(cc3cc(F)ccc32)c1=O	-26	-22	-10	-17	4	-38	/	/
Cc1ccc(NC(=O)CN(C)S(=O)(=O)c2ccc(Cl)s2)c(O)c1	-3	-3	-18	-20	-1	-32	/	/
CCSc1nnc2ccc(-c3ccc(C)cc3)nn12	-10	0	3	-5	-5	-10	/	/
N#Cc1cn(-c2ccccc2)nc1-c1ccccc1	19	7	-14	-16	3	-18	/	/
COC(=O)[C@@]12CCCCN1[C@H](c1ccc(-c3cccc(Cl)c3)cc1)[C@@H]1C(=O)N(C)C(=O)[C@@H]12	78*	/	-2	4	9	5	31	/
Cc1cc2c(cc1C)C(c1ccccc1F)CC(=O)N2 (stereo not drawn)	27	33	-12	-2	2	15	/	/
Cc1nc2ccc(NC(=O)c3nn(CC(C)C)c(=O)c4ccccc34)cc2s1	77*	1	-93	-1	-2	16	86*	51*
COc1ccc(CN2CCSc3sccc3C2=O)cc1	7	-8	-8	1	-2	-2	/	/
Cc1cc(OC2CCCCC2)nc(NCc2ccccc2)n1	50*	44	-21	3	/	28	31	/
CCCCCCc1ccc(OC(=O)c2ccncc2)cc1	11	10	3	3	0	12	/	/
COc1ccc(CCn2c(C)cc(C(=O)CCl)c2C)cc1OC	74*	47	10	3	0	14	27	/
C=C(CCO)C1=CCN(S(=O)(=O)C(C)(C)C)[C@H]1CCO	/	/	/	-9	/	/	/	/
